Assay outcomes (PubChem)
A selection: hits, their analogues and other compounds. The true share with any hit is near 5.7%.
KDM4E inh = JMJD2E (human) inhibition; B2RXH2; JMJD2E catalytic domain, FDH-coupled NADH fluorescence (FDH is formaldehyde dehydrogenase); Potency, µM (doses to about 57.1 µM), without a hit: at the highest dose activity change, negative = inhibition, most hits filed as inhibitors; 230,000 tested, 1.6% active; AID 2147; active = well fitted inhibition curve with a large enough effect, not every such curve was filed as active; inconclusive = small, poorly fitted or top-dose-only effect, or another doubt; inactive = no such curve, though single readings can be large or run the other way;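 note: potency is the fitted concentration of half-maximal effect; 0% = wells with enzyme and -100% = buffer wells without enzyme; nearly all actives have a fitted effect of over 50% in size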
Target sequence (B2RXH2 1-337 limits assumed): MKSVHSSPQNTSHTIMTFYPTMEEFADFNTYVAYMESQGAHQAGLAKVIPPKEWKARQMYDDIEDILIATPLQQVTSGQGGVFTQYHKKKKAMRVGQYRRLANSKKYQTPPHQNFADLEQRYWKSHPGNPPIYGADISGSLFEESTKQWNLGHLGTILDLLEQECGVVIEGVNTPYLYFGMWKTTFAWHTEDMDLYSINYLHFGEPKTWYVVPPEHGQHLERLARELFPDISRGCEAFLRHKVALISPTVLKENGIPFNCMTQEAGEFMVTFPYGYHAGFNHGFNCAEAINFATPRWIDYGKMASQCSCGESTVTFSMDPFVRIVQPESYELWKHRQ
JMJD2A Tudor inh = inhibitors of human JMJD2A Tudor domain; O75164; AlphaScreen JMJD2A-Tudor / H3K4me3 peptide binding; Potency, µM (series often up to 114 µM), for inactives: top-dose activity change, negative = inhibition, actives largely listed as inhibitors; 390,000 tested, 4.4% active; AID 504339; note: potency is the fitted concentration of half-maximal effect; % is set by controls: 0 for no effect and ±100 for the full control effect; nearly all actives have a fitted effect of over 50% in size
HP1b chromo inh = HP1-beta chromodomain-methylated histone interaction inhibition; AlphaScreen HP1-beta / biotin-H3K9me3 peptide binding; Potency, µM (highest dose often 114 µM), inactives show at the top dose activity change, negative = inhibition, hits mostly inhibitors; 390,000 tested, 0.56% active; note: potency is the fitted concentration of half-maximal effect; nearly all actives have a fitted effect of over 70% in size
Target sequence (P83916 whole entry, looked up): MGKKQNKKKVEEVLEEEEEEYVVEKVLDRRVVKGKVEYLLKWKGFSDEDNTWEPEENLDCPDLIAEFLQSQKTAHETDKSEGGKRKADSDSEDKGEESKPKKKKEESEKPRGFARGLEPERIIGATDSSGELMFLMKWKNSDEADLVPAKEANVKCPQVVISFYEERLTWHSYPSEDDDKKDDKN
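AlphaScreen: HP1-beta (50 nM) preformed 30 min with biotin-H3(1-18)K9me3 peptide (50 nM) in PBS pH 7.4, 0.01% Tween-20. Compound added for 30 min at RT, then streptavidin donor/nickel chelate acceptor beads (10 ug/mL) for 30 min.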
L3MBTL1 block = blocks human L3MBTL1; AlphaScreen L3MBTL1–H3K9me1 peptide binding; Potency, µM (titrated, usually from 57.1 µM), inactives show at the top dose activity, negative = inhibition, most hits filed as inhibitors; 230,000 tested, 0.66% active; AID 485360; note: potency is the fitted concentration of half-maximal effect; % is set by controls: 0 for no effect and ±100 for the full control effect; nearly all actives have a fitted effect of over 60% in size
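Read-out is AlphaScreen signal from streptavidin donor and nickel chelate acceptor beads (10 ug/mL final each) bridging L3MBTL1 (50 nM) and biotinylated K9-monomethylated H3(1-15) peptide (75 nM), after 30 min compound exposure at room temperature.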
BAZ2B block = blocks human BAZ2B; AlphaScreen BAZ2B-H3K14Ac peptide displacement; Potency, µM (highest dose often 114 µM), for the others: at the highest dose activity change, negative = inhibition, most hits filed as inhibitors; 360,000 tested, 4.4% active; AID 504333; note: potency is the fitted concentration of half-maximal effect; % is set by controls: 0 for no effect and ±100 for the full control effect; nearly all actives have a fitted effect of over 60% in size
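BAZ2B (50 nM) with biotin-H3(5-23)K14Ac peptide (50 nM) in PBS pH 7.4, 0.01% Tween-20, preformed 30 min, then compound 30 min at room temperature; top concentration 110uM. AlphaScreen streptavidin donor/nickel chelate acceptor beads (10 ug/mL final), 20 min dark, signal read.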
PI5P4Ka inh = PI5P4K alpha (human) kinase inhibition | 330,000 tested, 1.2% active | P48426 | max response, % | PI5P4Kalpha enzyme, ADP-Glo luminescence, 60 min; hits give low values; active = max response of -50% or lower; inconclusive = between -30% and -50%; inactive = -30% or higher; note: value at the top dose of about 77 µM; % is set by controls: 0 for no effect and ±100 for the full control effect
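Controls without substrate or without enzyme flank wells where PI5P4Kalpha converts substrate using 5 microM ATP (final). Incubation lasts 60 minutes at room temperature; ADP formed is read by ADP-Glo luminescence.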
Active calls of the source: *; ? = inconclusive; . = no result given; [ ] = remark or other dose. Unless noted, calls come from the whole dose curve; as a rule, active = well fitted inhibition curve with a large enough effect; inconclusive = small, poorly fitted or top-dose-only effect; inactive = no such curve, though single readings can be large or run the other way.

SMILES	KDM4E inh	JMJD2A Tudor inh	HP1b chromo inh	L3MBTL1 block	BAZ2B block	PI5P4Ka inh
O=C(O)c1cc(-c2ccco2)[nH]n1	-7%	79µM*	25%	-23%	4%	-13
COC(=O)c1ccccc1NC(=O)COC(=O)c1ccc(C)c(NC(=O)c2ccco2)c1	?	-17%	35%	-1%	23%	.
CCOC(=O)c1ccc(/C=C2/C=C(c3ccccc3)N(c3ccc(Cl)c(C(=O)O)c3)C2=O)cc1	1%	?	-21%	-10%	50µM*	?
COc1ccc(-c2oc3cc(OC(C)=O)cc(OC(C)=O)c3c(=O)c2OC)cc1	.	-33%	-31%	.	.	-4
COc1cc(N(C)C)ccc1C=c1c2ccccc2n2c1cc(-c1ccccc1)[n+]2C	.	18µM*	?	.	.	?
COc1ccc(CN2C(=O)c3cccnc3C2Nc2cc(Cl)c(OC)cc2OC)cc1 (configuration not stated)	16µM*	35µM*	?	?	50µM*	.
CCCCNc1nc(Oc2ccc(=O)n(-c3ccccc3)n2)nc(N(CC)CC)n1	.	-19%	23%	.	-5%	.
COc1cc(/C=N/n2c(-c3cc(C)[nH]n3)n[nH]c2=S)ccc1O	-12%	?	47%	0%	-27%	-9
CC(C)(C)C1CCc2c(sc(NC(=O)c3cccc(Cl)c3)c2C(N)=O)C1 (configuration not stated)	.	-8%	-3%	.	5%	.
CCn1ccnc1CN(C)C(=O)c1cc(COc2ccc(OC)c3ccccc23)on1	.	50µM*	?	.	1%	3
Cc1ccc(CCNC(=O)c2ccc3c(c2)N(Cc2cccc(Cl)c2)C(=O)c2ccccc2S3(=O)=O)cc1	.	-6%	29%	.	2%	.
Cc1csc(=Nc2ccccc2)n1C	8%	-13%	29%	-6%	50µM*	3
CCn1c(CCNC(=O)c2ccccc2Cl)n[nH]c1=S	-1%	40µM*	33%	-4%	4%	5
Cc1nc(C(F)(F)F)c(C(=O)N/N=C(\N)c2cccnc2)s1	-20%	28µM*	10%	.	79µM*	-1
O=S(=O)(c1ccc2c(c1)OCCO2)N1CCN(S(=O)(=O)c2ccc3nc(Cl)c(Cl)nc3c2)CC1	.	-6%	.	.	.	.
CCCCCn1c(=O)[nH]c2cc(C(=O)NCc3ccccn3)ccc2c1=O	?	?	11%	3%	79µM*	?
COc1cccc(C(=O)NCC(c2ccc3c(c2)OCO3)N2CCN(C)CC2)c1 (configuration not stated)	.	-7%	54%[57 µM]	.	39%	.
C=CCc1ccc(OCCCOc2ccc(C)c(C)c2)c(OC)c1	-1%	123%	155%	.	177%	22
CCOc1ccc2c(c1)C(C)=CC(C)(C)N2C(=O)Nc1ccccc1	?	56µM*	?	.	50µM*	2
O=C1NC(c2cccc3ccccc23)Nc2ccccc21 (configuration not stated)	.	-12%	32%	.	.	8
CC1=C/C(=N\Nc2ccccc2[N+](=O)[O-])CC(C)(C)C1	0%	7.9µM*	7.1µM*	14µM*	2.8µM*	19
COCCCn1c(C(=O)Nc2ccc3c(c2)OCO3)cc2c(=O)n3cccc(C)c3nc21	.	.	.	.	.	3
O=C(O)C1C2C=CC(C3CC23)C1C(=O)O (configuration not stated)	-1%	-19%	4%	17%[11.4 µM]	9%	.
C=CCOn1c(=O)c(-c2ccccc2)[n+]([O-])c2ccccc21	20µM*	0%	37%	.	-11%	0
CCn1c(/C=C2\C(=O)N(C(C)C)c3ccccc32)nc2ccccc2c1=O	?	-7%[11.4 µM]	-23%	?	40µM*	4
SMILES	KDM4E inh	JMJD2A Tudor inh	HP1b chromo inh	L3MBTL1 block	BAZ2B block	PI5P4Ka inh
CCc1ccc(CCN2C(=O)c3ccccc3C2=O)nc1	1%	-6%	6%	5%	8%	-2
Cc1ccc(S(=O)(=O)NCC(=O)OCC(=O)c2ccc(Br)s2)cc1	-1%	-22%	20%	.	3%	-52*
O=C(NCc1cccc(Br)c1)C1CCCCN1S(=O)(=O)c1ccc(F)cc1 (configuration not stated)	.	16%	50%	.	11%	.
COc1ccc(C(c2c(O)ccc3ccccc23)N2CCOCC2)c(OC)c1 (configuration not stated)	?	89µM*	-4%	-12%	-10%	-2
Cc1occc1C(=O)NNC(=O)Nc1ccc(Cl)c(Cl)c1	5%	50µM*	-8%	-1%	-4%	-29
Cc1nc(N[C@@H](Cc2c[nH]c3ccccc23)C(=O)O)c2oc3ccccc3c2n1	-14%	-23%	27%	-11%	56µM*	.
O=S(=O)(Cc1ccccc1)N=Nc1c(O)[nH]c2ccc(Br)cc12	-11%	22µM*	?	-11%	-24%	-7
CCOC(=O)c1cc(C(C)=O)c(=O)[nH]c1C	-15%	2%	26%	-27%	-8%	6
Fc1ccc(OCc2nc3ccccc3s2)cc1	-5%	30%	69%	20%	28%	-7
COc1ccc(OC)c(CNC(=O)c2ccc(NC(=O)c3nsc4ccccc34)cc2)c1	.	-18%	-2%[57 µM]	.	-3%	.
CCOc1ccc(C(=O)Nc2cc(-c3nc4ccccc4[nH]3)ccc2C)cc1[N+](=O)[O-]	3%	-25%	13%	-6%	-1%	-7
CC(NCc1ccccc1)C1COc2ccccc2O1 (configuration not stated)	-14%	3.2µM*	-56%	.	?	3
CN(C)c1ccc(C=c2c3ccccc3n3c2c2c([n+]3C)CCCC2)cc1	.	28µM*	?	.	.	-4
CCCC(=O)NCc1ccc2c(c1)cc(C)n2C	?	-23%	12%	-3%	11%	.
COc1cc(OC)cc(C(=O)Nc2ccc3nc(N4CCC(C)CC4)cc(C)c3c2)c1	.	-21%	15%	.	-9%	.
CCOC(=O)C1CCN(C(=O)CN2C(=O)COc3ccc(C(C)(C)C)cc32)CC1	.	79µM*	-7%	.	-4%	10
CN1CCN(C2=Nc3c(Cl)cc(Cl)c4cccc2c34)CC1	-9%	50µM*	?	.	28µM*	4
CCOC(=O)c1ccc(N2C(=O)C3CC=CCC3C2=O)cc1 (configuration not stated)	6%	-8%	19%	4%	-2%	.
O=S1(=O)CCN(Cc2ccc(Cl)c(Cl)c2)CC1	-4%	-3%	16%	-3%	-2%	-4
C=CCn1c(-c2c[nH]c3ccccc23)n[nH]c1=S	?	6.3µM*	14%	1%	0%	-17
